# Experimental data as given in PubChem BioAssay AID2278 (National Center for Advancing Translational Sciences (NCATS), 2010).
# Records with an inconclusive call do not appear. Where a call stands in place of a potency, no number is given. The source made the active and inactive calls. Calls come from the whole dose curve; as a rule, active = well fitted curve in the direction sought with a large enough effect; inconclusive = small, poorly fitted or top-dose-only effect, or another doubt; inactive = no such curve, though single readings can be large or run the other way.
# Target: Group 10 secretory phospholipase A2 (Mus musculus) (UniProt Q9QXX3)
# Assay: Secondary Assay for Inhibitors of Ubiquitin-specific Protease USP2a: PLA2 Counterscreen
# Conditions: purified murine PLA2, NBD C6-HPC fluorescence; series mostly up to 57.5 µM
# Excerpt: NIH Molecular Libraries Screening Centers Network [MLSCN] NIH Chemical Genomics Center [NCGC] MLSCN Grant: XO1-MH079852-01 PI Name: Nicholson, Ben. Progenra Inc, Malvern, PA NCGC Assay Overview: Homeostasis of cellular proteins is maintained through a combination of synthesis and degradation. The pathway that accounts for the majority of protein degradation is the ubiquitin-proteasomal pathway. Ubiquitin (Ub) is highly conserved in all cells and the generation of a multi-Ub chain typically targets proteins for degradation by the proteasome. However, ubiquitination is highly reversible and dynamic. Deubiquitination, the reverse process, is catalyzed through the action of enzymes referred to as isopeptidases or deubiquitinating enzymes (DUBs). This group of enzymes is collectively responsible for maintaining adequate pools of free ubiquitin and regulating the ubiquitination status of cellular proteins. The class of DUBs referred to as the ubiquitin-specific proteases (USP) family functions endoproteolytically to cleave Ub chains from a wide range of protein substrates. USP2a deubiquitinates fatty acid synthase (FASN) which has recently been identified as an emerging oncology target. To identify inhibitors of USP2a a cell-free assay was employed. This is assay is a counterscreen used for the for the USP2a-PLA2 coupled assay. In this assay the murine PLA2 reporter enzyme is screened alone using NBD C6-HPC (Invitrogen) as a fluorogenic substrate.
# NCGC Assay Protocol Summary: The assay buffer, prepared fresh at the day of the assay, contains 20mM Tris-HCl pH 8.0, 2mM CaCl2, 2mM beta-mercaptoethanol, 0.1% DMSO. 3ul of 10nM (5nM final) free PLA2, which is stored on ice, is dispensed into a medium-binding black solid Kalypsys 1,536 well plate using the Aurora BioRaptr. The assay plate is then pinned with 23nL compound with the Kalypsys pintool. The controls were pinned as follows: row 31 2M NEM and row 32 DMSO. Subsequently, 3uL 40uM (20uM final) NBD C6-HPC (stored on ice and protected from light) were dispensed into the plate using the BioRaptr dispenser. Plates were read immediately on an Envision (Perkin Elmer) plate reader using wavelengths of Ex 460nm /Em 535nm. Then, the assay plates were incubated for 2.5 hours and read again on the Envision using the same settings. Data were normalized to the to AC100 inhibition (NEM). Concentration-response curves were fitted to the normalized data and the concentration-response curves were then classified based on curve quality (r2), response magnitude and degree of measured activity. The time zero reading was used to flag fluorescence artifacts. Keywords: ubiquitination, deubiquitination, proteases, profluorescent, MLSMR, MLSCN, NIH Roadmap, qHTS, NCGC
# Sequence of Group 10 secretory phospholipase A2 (Mus musculus) (Q9QXX3 whole entry, looked up): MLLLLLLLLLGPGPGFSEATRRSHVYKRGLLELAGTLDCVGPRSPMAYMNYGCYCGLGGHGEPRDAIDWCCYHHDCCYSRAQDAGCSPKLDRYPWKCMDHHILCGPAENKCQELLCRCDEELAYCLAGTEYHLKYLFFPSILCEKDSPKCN
row,SMILES,Potency
1,CCOC(=O)C1CCCN(c2c(C(=O)c3ccc(C)cc3)cnc3ccc(OCC)cc23)C1 (stereo not given),inactive
2,CCCc1cc(=O)oc2c3c(ccc12)OCN(Cc1ccc(OC)cc1)C3,inactive
3,Cc1ccc2scc(N3CCN(c4cccc(C(F)(F)F)c4)CC3)c(=O)c2c1,inactive
4,O=c1c(O)c(-c2cc(O)c(O)c(O)c2)oc2cc(O)cc(O)c12,inactive
5,COc1ccc(C2C=C(c3ccc(Br)cc3)Nc3nnnn32)c(OC)c1 (stereo not given),inactive
6,COc1ccc(Cl)cc1NC(=O)CSc1nc(=O)[nH]c2c1CCC2,inactive
7,O=C(CSc1nc(=O)n(Cc2ccccn2)c2c1CCC2)Nc1ccccc1,inactive
8,COc1ccc(C2=CC(c3cccc(C)c3)n3nnnc3N2)cc1 (stereo not given),inactive
9,COc1cc(C2C(C(=O)Nc3ccccc3C)=C(C)Nc3nc(SCc4cc(C)ccc4C)nn32)ccc1O (stereo not given),inactive
10,Cc1nn(C(=O)c2cccc([N+](=O)[O-])c2C)c(C)c1S(=O)(=O)N1CCCCCC1,inactive
11,O=C(CSc1nc2ccsc2c(=O)n1-c1ccc(Br)cc1)NCc1ccccc1,inactive
12,CCOc1ccc(C2=C(C(C)=O)Sc3nnc(C)n3N2C(C)=O)cc1,inactive
13,Cc1c(C(=O)N(C)C)sc2c1c(=O)n(-c1ccc(Cl)c(Cl)c1)c(=O)n2CC(=O)Nc1ccc(Br)cc1F,inactive
14,Cc1nnc(SCC(=O)NCc2ccccc2F)c2nn(-c3ccc(Cl)cc3)c(C)c12,inactive
15,Cc1ccc(-n2nc3c(=O)n(CCCC(=O)NCCc4ccccc4Cl)nc(C)c3c2C)cc1,inactive
16,COC(=O)c1c(NC(=O)CS(=O)(=O)c2ccc(C)cc2)sc2c1CCCCC2,inactive
17,CCc1ccc(C(=O)c2c(N)c(-c3nc(-c4ccc5c(c4)OCO5)cs3)c3ccccn23)cc1,inactive
18,Oc1c(C(Nc2ccccn2)c2ccccc2F)ccc2cccnc12 (stereo not given),inactive
19,Cc1cc(C)c2nc(N(Cc3cccnc3)C(=O)CCS(=O)(=O)c3ccccc3)sc2c1,inactive
20,CCCCCC(=O)N1c2ccccc2C(C)(c2ccccc2)CC1(C)C (stereo not given),inactive
21,CCCCn1c(SCC(=O)NCCCOC)nc2c(sc3ccccc32)c1=O,inactive
22,O=C(CCS(=O)(=O)c1ccccc1)N(Cc1cccnc1)c1nc2c(Cl)cccc2s1,inactive
23,COc1ccc(C(=O)/C=C/c2cn(CC(O)CN(CC(C)C)CC(C)C)c3ccccc23)cc1OC (stereo not given),inactive
24,CCC(C)NC(=O)CSc1nc2cc3c(cc2c(=O)n1Cc1ccc(C(=O)NCCc2ccc(OC)c(OC)c2)cc1)OCO3 (stereo not given),inactive
25,CCC(=O)C1=C(c2ccc(OC)c(OC)c2)N(C(=O)CC)n2c(CC)nnc2S1,inactive
26,CCc1cccc(NC(=O)CSc2ncccc2C(=O)Oc2ccccc2Cl)c1,inactive
27,Cc1cc(C)cc(NC(=O)c2sc3nc4n(c(=O)c3c2C)N=C(c2ccccc2)CS4)c1,20 µM (active)
28,Cc1ccc([C@H]2Nc3ccc(S(=O)(=O)Nc4cccc(Cl)c4C)cc3[C@H]3C=CC[C@H]32)cc1,inactive
29,COc1ccc2c(c1)c1c(c(=O)n(-c3ccc(OC)c(OC)c3)c(=O)n1Cc1ccccc1C)n2C,inactive
30,CC(=O)Nc1ccc(NC(=O)Cn2nc(C(=O)Nc3ccc(C)cc3)ccc2=O)cc1,inactive
